Potency data for 30 molecules are collected here from PubChem BioAssay (Tox21).

Structures are written as SMILES. Inconclusive results are not listed. A number with no mark means an inactive call. Activity calls are given as the source filed them. Unless noted, calls follow the shape of the dose curve; as a rule, active = well fitted curve in the direction sought with a large enough effect in the repeat runs; inconclusive = weak or mixed curves; inactive = no such curve, though single readings can be large; an effect the other way counts as inactive or inconclusive.

Experiment [1] addresses Luciferin 4-monooxygenase (Photinus pyralis) (UniProt P08659). Kind of experiment: qHTS assay to identify small molecule inhibitors of firefly luciferase (AID 1224835). Also: nearly all actives have a fitted effect of over 25% in size. Also: potency is read from the fitted curve at half-maximal effect. In short, it runs like this:
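Biochemical qHTS: compounds run as interplate titrations against purified firefly enzyme, with D-luciferin and ATP each at its KM concentration. Light output recorded by CCD imaging.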
Background: In qHTS, concentration-response curves come from the screen itself.

The nature of experiment [2]: qHTS assay to identify small molecule antagonists of the constitutive androstane receptor (CAR) signaling pathway - cell viability counter screen (AID 1224837). Also: series mostly up to about 92 µM; nearly all actives have a fitted effect of over 45% in size. In a few lines: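 Counter screen run in HepG2-CYP2B6-hCAR cells: 4 hr settle, compound titration (15 concentrations) with 50 nM CITCO, 23 hr at 37 C/5% CO2, CellTiter-Fluor fluorescence.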
Experiment [3] addresses Nuclear receptor subfamily 1 group I member 3 (Homo sapiens) (UniProt Q14994). Kind of experiment: qHTS assay to identify small molecule antagonists of the constitutive androstane receptor (CAR) signaling pathway (AID 1224838).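 Also: HepG2 cells stably expressing hCAR with CYP2B6 luciferase reporter stimulated by CITCO; nearly all actives have a fitted effect of over 40% in size.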 Also: potency is read from the fitted curve at half-maximal effect. In a few lines:
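Cell line: HepG2 double-stable for hCAR and CYP2B6-2.2kb reporter. Agonist: CITCO, 50 nM final. Compounds: 15 concentrations, 24 h, 37 C. Detection: ONE-Glo luminescence.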

The target is the same in experiment [4]. Kind of experiment: qHTS assay to identify small molecule agonists of the constitutive androstane receptor (CAR) signaling pathway (AID 1224839). Also: nearly all actives have a fitted effect of over 15% in size. Also: potency is read from the fitted curve at half-maximal effect. In a few lines: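 Compounds tested at 15 concentrations on HepG2 cells stably harbouring hCAR and CYP2B6-2.2kb reporter constructs, co-treated with PK11195 (0.75 uM final), 24 h at 37 C; luminescent reporter signal quantified.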

Experiment [5] is described as follows: qHTS assay to identify small molecule antagonists of the estrogen related receptor signaling pathway with the pleiotropic PPARgamma coactivator (PGC) from Tox21 10K library - cell viability counter screen (AID 1224840; active = well fitted cell-killing curve with a large enough effect in the repeat runs, not every such curve was filed as active; also: nearly all actives have a fitted effect of over 40% in size). In short, it runs like this:
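Following seeding of 2,000 PGC/ERR cells/well and 6 hours' incubation, test compounds were delivered in DMSO. The plates then sat 17.5 hours at 37 C before a fluorogenic live-cell protease reagent (CellTiter-Fluor) was read after 30 min.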

Experiment [6] can be described thus: qHTS assay to identify small molecule antagonists of the estrogen related receptor signaling pathway with the pleiotropic PPARgamma coactivator (PGC) from Tox21 10K library (AID 1224841; call rule not given here; also: series mostly up to about 92 µM; actives are mostly falling curves and most rising ones were filed inactive; nearly all actives have a fitted effect of over 50% in size). In a few lines: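 qHTS antagonist format: PGC/ERR cells, 2k/well, compound in DMSO by pin transfer after 6 h attachment, 18 h treatment at 37 C, One-Glo luminescence read at 30 min.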

Experiment [7] in a line: qHTS assay to identify small molecule agonists of the estrogen related receptor signaling pathway with the pleiotropic PPARgamma coactivator (PGC) from Tox21 10K library (AID 1224842). Also: nearly all actives have a fitted effect of over 15% in size. Also: potency is read from the fitted curve at half-maximal effect. In short, it runs like this: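 PGC/ERR reporter cell line, 2,000 cells per well, incubated 6 h at 37 C before 23 nL compound in DMSO was added. After 18 h at 37 C, One-Glo luminescence read following 30 min at room temperature.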

The target of experiment [8] is Thyrotropin receptor (Homo sapiens) (UniProt P16473). Kind of experiment: qHTS assay to identify small molecule agonists of the thyroid stimulating hormone receptor (TSHR) signaling pathway (AID 1224843; calls by dose curve; also: nearly all actives have a fitted effect of over 45% in size; also: potency is read from the fitted curve at half-maximal effect). In a few lines: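 Steps: seed 800 TSHR-HEK293 cells per well; add test compound and hold 30 min at ambient temperature; dispense cAMP-d2 then anti-cAMP cryptate; incubate 1 h at ambient; measure fluorescence intensity.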

A short description of experiment [9]: qHTS assay to identify small molecule agonists of the hypoxia (HIF-1) signaling pathway - cell viability counter screen (AID 1224844; calls by dose curve; also: nearly all actives have a fitted effect of over 50% in size; also: potency is read from the fitted curve at half-maximal effect). In a few lines: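 Cells (HRE-bla ME-180, 2,000 per well) sat 5 hrs at 37C, got compound for 17 hrs, were read for CCF4-AM FRET, and were finally lysed with CellTiter-Glo for a 30 min room-temperature luminescence read.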
Experiment [10] in a line: qHTS assay to identify small molecule agonists of the constitutive androstane receptor (CAR) signaling pathway - cell viability counter screen (AID 1224836). Also: series mostly up to about 92 µM; nearly all actives have a fitted effect of over 45% in size. In a few lines: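 23 h treatment, 37 C, 5% CO2. Cell line: HepG2 stably expressing hCAR with a CYP2B6-2.2kb construct. Co-treatment: PK11195, 0.75 uM final. Read-out: CellTiter-Fluor fluorescence intensity.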

Thyrotropin receptor (Homo sapiens), sequence (P16473 whole entry, looked up): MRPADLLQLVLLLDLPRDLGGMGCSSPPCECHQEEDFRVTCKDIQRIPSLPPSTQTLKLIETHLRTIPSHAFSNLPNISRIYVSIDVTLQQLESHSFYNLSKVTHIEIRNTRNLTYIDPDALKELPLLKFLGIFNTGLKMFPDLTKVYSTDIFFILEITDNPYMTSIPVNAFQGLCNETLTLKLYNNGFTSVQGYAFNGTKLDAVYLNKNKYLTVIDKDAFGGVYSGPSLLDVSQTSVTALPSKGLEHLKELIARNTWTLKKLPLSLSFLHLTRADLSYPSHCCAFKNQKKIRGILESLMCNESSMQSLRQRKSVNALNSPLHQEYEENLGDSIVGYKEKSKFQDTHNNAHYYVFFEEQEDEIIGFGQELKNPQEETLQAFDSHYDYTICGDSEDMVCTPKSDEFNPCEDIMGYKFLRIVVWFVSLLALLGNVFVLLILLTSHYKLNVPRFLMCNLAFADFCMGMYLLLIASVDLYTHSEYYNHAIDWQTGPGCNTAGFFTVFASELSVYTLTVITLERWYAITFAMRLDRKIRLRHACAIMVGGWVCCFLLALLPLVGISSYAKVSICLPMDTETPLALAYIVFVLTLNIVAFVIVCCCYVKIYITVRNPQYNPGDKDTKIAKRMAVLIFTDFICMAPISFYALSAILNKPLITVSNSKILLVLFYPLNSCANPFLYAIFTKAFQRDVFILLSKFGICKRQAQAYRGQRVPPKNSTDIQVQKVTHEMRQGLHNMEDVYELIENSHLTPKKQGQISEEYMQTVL
Nuclear receptor subfamily 1 group I member 3 (Homo sapiens), sequence (Q14994 whole entry, looked up): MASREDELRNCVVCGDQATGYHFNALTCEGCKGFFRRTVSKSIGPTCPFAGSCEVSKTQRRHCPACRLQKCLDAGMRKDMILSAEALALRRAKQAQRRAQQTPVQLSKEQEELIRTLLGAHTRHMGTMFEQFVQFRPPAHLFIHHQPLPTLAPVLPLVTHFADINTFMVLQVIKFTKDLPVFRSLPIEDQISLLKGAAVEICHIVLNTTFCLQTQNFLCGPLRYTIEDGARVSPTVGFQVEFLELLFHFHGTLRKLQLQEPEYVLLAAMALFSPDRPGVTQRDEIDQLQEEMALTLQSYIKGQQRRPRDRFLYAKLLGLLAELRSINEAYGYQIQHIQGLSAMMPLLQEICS
Luciferin 4-monooxygenase (Photinus pyralis), sequence (P08659 whole entry, looked up): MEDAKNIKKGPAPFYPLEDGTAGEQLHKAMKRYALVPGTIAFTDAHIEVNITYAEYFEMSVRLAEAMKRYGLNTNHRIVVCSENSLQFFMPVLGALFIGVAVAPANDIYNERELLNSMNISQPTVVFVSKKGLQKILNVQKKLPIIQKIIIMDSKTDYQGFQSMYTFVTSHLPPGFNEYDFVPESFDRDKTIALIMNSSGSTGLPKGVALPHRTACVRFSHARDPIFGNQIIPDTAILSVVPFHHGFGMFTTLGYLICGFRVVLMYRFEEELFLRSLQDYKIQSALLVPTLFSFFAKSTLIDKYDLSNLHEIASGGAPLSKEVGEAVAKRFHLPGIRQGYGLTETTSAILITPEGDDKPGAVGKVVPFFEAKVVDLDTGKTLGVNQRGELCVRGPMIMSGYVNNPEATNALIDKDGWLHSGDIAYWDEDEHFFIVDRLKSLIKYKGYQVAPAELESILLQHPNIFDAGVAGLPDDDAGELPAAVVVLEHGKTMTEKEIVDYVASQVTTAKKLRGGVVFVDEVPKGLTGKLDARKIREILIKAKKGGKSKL

On to `O=C(O)C(c1ccc(Cl)cc1)c1ccc(Cl)cc1`, for which the Potency entry in [1], in experiment [2], in [3], in experiment [4], in experiment [5] and in [6] was “inactive” each time. Further, the Potency result in [7] and in experiment [8] was “inactive” in each case.

Consider `NC(=S)N/N=C/c1cccnc1`, for which the Potency result in experiment [1], in experiment [2], in experiment [3], in experiment [4], in experiment [5] and in experiment [6] was “inactive” in each case. Moreover, the Potency result in [7] and in [9] was “inactive” in each case.

Turning to `Oc1ccc(C(O)CNCCCCCCNCC(O)c2ccc(O)c(O)c2)cc1O` (configuration not stated), the Potency entry in [1], in [2], in experiment [3], in experiment [5] and in experiment [9] was “inactive” throughout. The Potency in experiment [7] is 7.5 µM (active); in experiment [8], 6.68 µM (active).

Consider `CCN(CC)C(C)=O`, for which the Potency result in experiment [1], in [2], in experiment [3], in experiment [4], in experiment [5] and in experiment [6] was “inactive” in each case. For the same molecule, the Potency result in [7], in experiment [8] and in [9] was “inactive” each time.

Regarding `COCCOCCOCCOCCOC`, the Potency result in [1], in [10], in experiment [2], in experiment [5] and in experiment [8] was “inactive” in each case.

On to `CC(C)CCCC(C)CCO` (configuration not stated), for which the Potency result in experiment [1], in experiment [2], in experiment [3], in experiment [4], in experiment [5] and in [8] was “inactive” in each case. Besides, the Potency entry in experiment [9] was “inactive”.

For `CC1=CCC(C(C)C)C=C1` (configuration not stated), the Potency result in [10], in experiment [2], in [3], in experiment [4], in experiment [5] and in experiment [9] was “inactive” throughout.

On to `CCOC(=S)SSC(=S)OCC`, for which the Potency entry in [10], in experiment [2], in experiment [3], in experiment [4], in experiment [5] and in experiment [8] was “inactive” throughout. In addition, the Potency entry in experiment [9] was “inactive”.

With `Cc1ccccn1`, the Potency result in experiment [10], in [2], in experiment [3], in experiment [4], in experiment [5] and in experiment [6] was “inactive” throughout. Moreover, the Potency entry in [7] and in experiment [9] was “inactive” in each case.

For `CC(=O)c1ccc2c(c1)[C@H](NC(=O)c1ccc(F)cc1)[C@@H](O)C(C)(C)O2`, the Potency entry in experiment [1], in [3], in experiment [5] and in [8] was “inactive” in each case.

In the case of `COc1ccccc1OC(=O)Oc1ccccc1OC`, the Potency entry in experiment [10], in [2], in experiment [3], in experiment [4], in experiment [5] and in experiment [8] was “inactive” each time. For the same molecule, the Potency result in [9] was “inactive”.

Consider `NCc1ccccc1`, for which the Potency result in [10], in experiment [2], in experiment [3], in [4], in experiment [5] and in [6] was “inactive” throughout. For the same molecule, the Potency entry in experiment [7], in experiment [8] and in [9] was “inactive” each time.

Turning to `O=[N+]([O-])c1cccc(Cl)c1Cl`, the Potency result in [10], in [2], in experiment [3], in experiment [4], in experiment [5] and in experiment [6] was “inactive” throughout. In addition, the Potency result in [8] and in experiment [9] was “inactive” throughout.

On to `c1ccc(OCc2ccc(CCCN3CCOCC3)cc2)cc1`, for which the Potency result in experiment [10], in experiment [2], in [3], in experiment [5], in [6] and in [7] was “inactive” in each case. Besides, the Potency result in [8] and in experiment [9] was “inactive” throughout. Also, the Potency in experiment [4] was 29.8 µM (active).

For `CN1CCN(C2=Nc3cc(Cl)ccc3Nc3ccccc32)CC1`, the Potency entry in experiment [1], in experiment [3] and in experiment [8] was “inactive” each time.

On to `COCCCCCCCCOCCC[Si](C)(O[Si](C)(C)C)O[Si](C)(C)C`, for which the Potency result in experiment [1], in experiment [4] and in [9] was “inactive” throughout. In experiment [3], the Potency was 48.6 µM (active).

Turning to `Oc1ccc(Sc2ccc(O)cc2)cc1`, the Potency result in experiment [10], in [2], in [3], in [5] and in [9] was “inactive” throughout. The Potency in [4] was 57.2 µM (active).

As to `CC(=O)OCCc1ccccc1`, the Potency result in experiment [10], in experiment [2], in [3], in experiment [5], in experiment [8] and in experiment [9] was “inactive” in each case.

For `CCCCCC/C=C/C=O`, the Potency result in [10], in experiment [2], in experiment [3], in [4], in experiment [5] and in experiment [6] was “inactive” each time. Besides, the Potency result in experiment [7] and in experiment [9] was “inactive” each time.

In the case of `CC(=O)CC(=O)c1ccccc1`, the Potency entry in experiment [1], in experiment [5] and in experiment [6] was “inactive” each time. For the same molecule, in experiment [3], the Potency was 10.9 µM (active).

For the molecule `CC(=O)c1c(C)c([N+](=O)[O-])c(C(C)(C)C)c([N+](=O)[O-])c1C`, the Potency entry in experiment [10], in [2], in experiment [3] and in [5] was “inactive” each time. Moreover, in experiment [8], the Potency is 6.11 µM (active).

Take `CCCCOCCOCCOCCOCCO`: the Potency result in [1], in [2], in experiment [5], in experiment [8] and in [9] was “inactive” throughout.

For `CC(C(=O)O)c1ccc(-c2ccccc2)c(F)c1` (configuration not stated), the Potency entry in experiment [10], in experiment [2], in experiment [3], in [4], in [5] and in [9] was “inactive” in each case.

As for `CC(=O)/C(C)=C/C1C(C)=CCCC1(C)C` (configuration not stated), the Potency result in experiment [10], in experiment [2], in [3], in [5], in experiment [6] and in experiment [7] was “inactive” throughout. Moreover, the Potency entry in [8] and in experiment [9] was “inactive” each time.

Turning to `O=C(O)Cc1cc(I)c(Oc2ccc(O)c(I)c2)c(I)c1`, the Potency entry in [10], in experiment [2], in experiment [3], in experiment [5], in experiment [7] and in experiment [8] was “inactive” throughout. In [9], the Potency was 38.9 µM (active).

As to `CC(C)(C)C(=O)OCOP(=O)(COCCn1cnc2c(N)ncnc21)OCOC(=O)C(C)(C)C`, the Potency entry in experiment [1], in experiment [5] and in [8] was “inactive” throughout.

For the molecule `O=C(CC(=O)c1ccccc1)c1ccccc1`, the Potency is 6.06 µM (active) in experiment [1] and 29.3 µM (active) in experiment [7]. The Potency entry in experiment [2], in experiment [5], in experiment [6] and in experiment [8] was “inactive” throughout.

Regarding `O=C(c1ccc(O)cc1)c1ccc(O)cc1`, the Potency entry in [10], in experiment [2], in [3], in [5], in experiment [6] and in experiment [8] was “inactive” each time.

Turning to `CN1CCN(C2=Nc3ccccc3Sc3ccc(Cl)cc32)CC1`, the Potency result in experiment [10], in experiment [2], in [3], in experiment [4], in experiment [5] and in [6] was “inactive” in each case. For the same molecule, the Potency result in experiment [7] and in [8] was “inactive” each time.

Consider `CCCCCc1ccc(N)cc1`, for which the Potency result in experiment [10], in [2], in experiment [3], in [5] and in experiment [8] was “inactive” in each case.
